Measured values as given in ChEMBL document CHEMBL1961873, “Compounds: GSK PKIS; Assays: Nanosyn kinase panel” (2012).

Columns and labels:
[1] = molecular target: T1, Tyrosine-protein kinase receptor TYRO3 (Homo sapiens) (UniProt Q06418); details: at 1 µM
T1 sequence (whole entry): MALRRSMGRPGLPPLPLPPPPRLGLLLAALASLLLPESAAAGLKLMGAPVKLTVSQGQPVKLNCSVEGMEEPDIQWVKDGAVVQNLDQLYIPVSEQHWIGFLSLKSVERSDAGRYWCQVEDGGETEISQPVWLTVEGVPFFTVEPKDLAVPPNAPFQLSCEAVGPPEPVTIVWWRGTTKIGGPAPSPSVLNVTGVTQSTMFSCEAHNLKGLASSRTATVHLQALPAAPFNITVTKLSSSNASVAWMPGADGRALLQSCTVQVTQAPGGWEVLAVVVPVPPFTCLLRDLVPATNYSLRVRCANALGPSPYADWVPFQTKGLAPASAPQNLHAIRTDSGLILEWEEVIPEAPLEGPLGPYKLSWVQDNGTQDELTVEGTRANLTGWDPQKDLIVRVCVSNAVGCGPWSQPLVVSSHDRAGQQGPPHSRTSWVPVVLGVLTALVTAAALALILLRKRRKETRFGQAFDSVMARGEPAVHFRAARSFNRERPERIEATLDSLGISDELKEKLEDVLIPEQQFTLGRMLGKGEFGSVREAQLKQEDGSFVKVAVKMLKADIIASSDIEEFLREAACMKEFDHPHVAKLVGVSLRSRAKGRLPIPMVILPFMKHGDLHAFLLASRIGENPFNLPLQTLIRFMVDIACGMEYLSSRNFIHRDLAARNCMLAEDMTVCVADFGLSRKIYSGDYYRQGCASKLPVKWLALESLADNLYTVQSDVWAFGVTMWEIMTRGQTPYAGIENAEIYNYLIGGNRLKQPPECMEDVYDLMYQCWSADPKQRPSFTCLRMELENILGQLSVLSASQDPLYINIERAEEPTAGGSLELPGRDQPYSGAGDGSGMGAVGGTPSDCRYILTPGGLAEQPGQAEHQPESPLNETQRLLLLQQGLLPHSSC

[2] = molecular target: Tyrosine-protein kinase Yes (Homo sapiens) (UniProt P07947); details: at 0.1 µM
[3] = molecular target: Tyrosine-protein kinase Yes (Homo sapiens) (UniProt P07947); details: at 1 µM
[4] = molecular target: T2, Tyrosine-protein kinase ZAP-70 (Homo sapiens) (UniProt P43403); details: at 0.1 µM
T2 sequence (whole entry): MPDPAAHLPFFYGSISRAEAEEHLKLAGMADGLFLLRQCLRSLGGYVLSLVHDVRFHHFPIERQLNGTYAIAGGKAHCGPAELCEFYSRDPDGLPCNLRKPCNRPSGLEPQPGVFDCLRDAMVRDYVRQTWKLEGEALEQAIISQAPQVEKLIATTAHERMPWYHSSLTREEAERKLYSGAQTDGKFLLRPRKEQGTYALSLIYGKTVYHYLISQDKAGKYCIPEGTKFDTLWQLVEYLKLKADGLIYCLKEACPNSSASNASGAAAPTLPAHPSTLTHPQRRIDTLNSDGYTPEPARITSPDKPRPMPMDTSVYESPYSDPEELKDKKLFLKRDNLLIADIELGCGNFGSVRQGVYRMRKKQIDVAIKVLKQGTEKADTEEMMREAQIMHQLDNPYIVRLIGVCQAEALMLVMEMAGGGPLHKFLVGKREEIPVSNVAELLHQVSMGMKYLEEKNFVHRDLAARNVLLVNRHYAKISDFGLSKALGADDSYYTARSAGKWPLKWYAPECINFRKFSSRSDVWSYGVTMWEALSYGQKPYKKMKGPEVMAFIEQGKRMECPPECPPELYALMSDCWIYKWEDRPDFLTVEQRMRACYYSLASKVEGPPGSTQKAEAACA

[5] = molecular target: T2, Tyrosine-protein kinase ZAP-70 (Homo sapiens); details: at 1 µM
[6] = molecular target: Serine/threonine-protein kinase B-raf (Homo sapiens) (UniProt P15056); details: at 0.1 µM
[7] = molecular target: Serine/threonine-protein kinase B-raf (Homo sapiens) (UniProt P15056); details: at 1 µM
[8] = system: Serine/threonine-protein kinase B-raf (Homo sapiens), P15056 [V600E]; details: at 0.1 µM
[9] = system: Serine/threonine-protein kinase B-raf (Homo sapiens), P15056 [V600E]; details: at 1 µM
[10] = molecular target: RAF proto-oncogene serine/threonine-protein kinase (Homo sapiens) (UniProt P04049); details: at 0.1 µM
[11] = molecular target: RAF proto-oncogene serine/threonine-protein kinase (Homo sapiens) (UniProt P04049); details: at 1 µM
[12] = molecular target: T3, Interleukin-1 receptor-associated kinase 4 (Homo sapiens) (UniProt Q9NWZ3); details: at 0.1 µM
T3 sequence (whole entry): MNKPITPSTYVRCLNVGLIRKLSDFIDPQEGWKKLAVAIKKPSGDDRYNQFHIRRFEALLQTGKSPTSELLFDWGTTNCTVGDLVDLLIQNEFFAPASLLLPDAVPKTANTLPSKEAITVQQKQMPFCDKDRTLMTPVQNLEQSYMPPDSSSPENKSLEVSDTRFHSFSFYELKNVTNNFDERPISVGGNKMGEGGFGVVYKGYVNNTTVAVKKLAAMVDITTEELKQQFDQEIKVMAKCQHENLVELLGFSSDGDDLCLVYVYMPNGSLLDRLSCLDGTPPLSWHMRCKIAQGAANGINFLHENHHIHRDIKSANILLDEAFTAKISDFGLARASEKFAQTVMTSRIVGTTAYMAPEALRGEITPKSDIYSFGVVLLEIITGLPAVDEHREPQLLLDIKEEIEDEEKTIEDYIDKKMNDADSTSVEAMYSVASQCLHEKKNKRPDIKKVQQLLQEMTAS

[13] = molecular target: T3, Interleukin-1 receptor-associated kinase 4 (Homo sapiens); details: at 1 µM
[14] = molecular target: Leucine-rich repeat serine/threonine-protein kinase 2 (Homo sapiens) (UniProt Q5S007); details: at 0.1 µM
[15] = molecular target: Leucine-rich repeat serine/threonine-protein kinase 2 (Homo sapiens) (UniProt Q5S007); details: at 1 µM
[16] = system: Leucine-rich repeat serine/threonine-protein kinase 2 (Homo sapiens), Q5S007 [G2019S]; details: at 0.1 µM
[17] = system: Leucine-rich repeat serine/threonine-protein kinase 2 (Homo sapiens), Q5S007 [G2019S]; details: at 1 µM

Chain of RAF proto-oncogene serine/threonine-protein kinase (Homo sapiens) (P04049 whole entry): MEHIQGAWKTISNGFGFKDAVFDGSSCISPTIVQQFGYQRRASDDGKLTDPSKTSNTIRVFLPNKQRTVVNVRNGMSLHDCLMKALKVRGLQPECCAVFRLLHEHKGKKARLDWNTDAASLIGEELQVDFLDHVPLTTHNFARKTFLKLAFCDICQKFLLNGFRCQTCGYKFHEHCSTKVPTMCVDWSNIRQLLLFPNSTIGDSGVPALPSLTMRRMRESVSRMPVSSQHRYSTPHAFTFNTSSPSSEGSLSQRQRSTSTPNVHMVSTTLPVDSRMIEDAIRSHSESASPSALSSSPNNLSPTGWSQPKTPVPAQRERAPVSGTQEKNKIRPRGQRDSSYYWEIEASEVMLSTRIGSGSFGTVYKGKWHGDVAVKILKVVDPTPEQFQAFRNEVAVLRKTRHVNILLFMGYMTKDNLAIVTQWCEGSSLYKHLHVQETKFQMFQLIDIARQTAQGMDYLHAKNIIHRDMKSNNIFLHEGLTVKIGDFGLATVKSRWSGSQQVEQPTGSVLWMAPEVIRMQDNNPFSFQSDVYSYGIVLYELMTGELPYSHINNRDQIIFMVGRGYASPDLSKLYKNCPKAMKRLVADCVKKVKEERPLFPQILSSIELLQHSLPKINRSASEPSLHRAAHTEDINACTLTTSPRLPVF
Chain of Serine/threonine-protein kinase B-raf (Homo sapiens), P15056 [V600E] (P15056 whole entry V600E): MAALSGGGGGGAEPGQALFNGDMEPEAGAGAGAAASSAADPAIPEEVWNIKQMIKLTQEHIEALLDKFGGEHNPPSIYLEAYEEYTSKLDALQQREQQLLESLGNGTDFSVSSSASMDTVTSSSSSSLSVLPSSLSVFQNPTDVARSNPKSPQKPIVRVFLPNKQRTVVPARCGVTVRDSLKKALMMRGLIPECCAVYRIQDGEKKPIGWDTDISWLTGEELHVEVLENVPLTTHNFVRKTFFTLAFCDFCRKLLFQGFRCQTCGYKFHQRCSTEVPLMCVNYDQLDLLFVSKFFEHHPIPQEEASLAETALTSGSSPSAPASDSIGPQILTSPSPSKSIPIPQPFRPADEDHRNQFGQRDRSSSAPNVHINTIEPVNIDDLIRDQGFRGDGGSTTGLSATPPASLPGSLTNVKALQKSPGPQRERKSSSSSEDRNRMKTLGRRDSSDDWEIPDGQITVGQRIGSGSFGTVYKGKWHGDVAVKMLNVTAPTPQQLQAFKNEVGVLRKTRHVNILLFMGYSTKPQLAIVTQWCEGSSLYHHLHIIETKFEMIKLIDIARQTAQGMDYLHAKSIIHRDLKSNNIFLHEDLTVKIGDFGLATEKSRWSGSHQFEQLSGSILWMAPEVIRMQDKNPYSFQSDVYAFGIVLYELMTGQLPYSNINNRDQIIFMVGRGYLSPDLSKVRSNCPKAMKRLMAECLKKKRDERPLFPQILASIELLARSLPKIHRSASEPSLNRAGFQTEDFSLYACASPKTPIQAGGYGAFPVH
Chain of Leucine-rich repeat serine/threonine-protein kinase 2 (Homo sapiens), Q5S007 [G2019S] (Q5S007 whole entry G2019S): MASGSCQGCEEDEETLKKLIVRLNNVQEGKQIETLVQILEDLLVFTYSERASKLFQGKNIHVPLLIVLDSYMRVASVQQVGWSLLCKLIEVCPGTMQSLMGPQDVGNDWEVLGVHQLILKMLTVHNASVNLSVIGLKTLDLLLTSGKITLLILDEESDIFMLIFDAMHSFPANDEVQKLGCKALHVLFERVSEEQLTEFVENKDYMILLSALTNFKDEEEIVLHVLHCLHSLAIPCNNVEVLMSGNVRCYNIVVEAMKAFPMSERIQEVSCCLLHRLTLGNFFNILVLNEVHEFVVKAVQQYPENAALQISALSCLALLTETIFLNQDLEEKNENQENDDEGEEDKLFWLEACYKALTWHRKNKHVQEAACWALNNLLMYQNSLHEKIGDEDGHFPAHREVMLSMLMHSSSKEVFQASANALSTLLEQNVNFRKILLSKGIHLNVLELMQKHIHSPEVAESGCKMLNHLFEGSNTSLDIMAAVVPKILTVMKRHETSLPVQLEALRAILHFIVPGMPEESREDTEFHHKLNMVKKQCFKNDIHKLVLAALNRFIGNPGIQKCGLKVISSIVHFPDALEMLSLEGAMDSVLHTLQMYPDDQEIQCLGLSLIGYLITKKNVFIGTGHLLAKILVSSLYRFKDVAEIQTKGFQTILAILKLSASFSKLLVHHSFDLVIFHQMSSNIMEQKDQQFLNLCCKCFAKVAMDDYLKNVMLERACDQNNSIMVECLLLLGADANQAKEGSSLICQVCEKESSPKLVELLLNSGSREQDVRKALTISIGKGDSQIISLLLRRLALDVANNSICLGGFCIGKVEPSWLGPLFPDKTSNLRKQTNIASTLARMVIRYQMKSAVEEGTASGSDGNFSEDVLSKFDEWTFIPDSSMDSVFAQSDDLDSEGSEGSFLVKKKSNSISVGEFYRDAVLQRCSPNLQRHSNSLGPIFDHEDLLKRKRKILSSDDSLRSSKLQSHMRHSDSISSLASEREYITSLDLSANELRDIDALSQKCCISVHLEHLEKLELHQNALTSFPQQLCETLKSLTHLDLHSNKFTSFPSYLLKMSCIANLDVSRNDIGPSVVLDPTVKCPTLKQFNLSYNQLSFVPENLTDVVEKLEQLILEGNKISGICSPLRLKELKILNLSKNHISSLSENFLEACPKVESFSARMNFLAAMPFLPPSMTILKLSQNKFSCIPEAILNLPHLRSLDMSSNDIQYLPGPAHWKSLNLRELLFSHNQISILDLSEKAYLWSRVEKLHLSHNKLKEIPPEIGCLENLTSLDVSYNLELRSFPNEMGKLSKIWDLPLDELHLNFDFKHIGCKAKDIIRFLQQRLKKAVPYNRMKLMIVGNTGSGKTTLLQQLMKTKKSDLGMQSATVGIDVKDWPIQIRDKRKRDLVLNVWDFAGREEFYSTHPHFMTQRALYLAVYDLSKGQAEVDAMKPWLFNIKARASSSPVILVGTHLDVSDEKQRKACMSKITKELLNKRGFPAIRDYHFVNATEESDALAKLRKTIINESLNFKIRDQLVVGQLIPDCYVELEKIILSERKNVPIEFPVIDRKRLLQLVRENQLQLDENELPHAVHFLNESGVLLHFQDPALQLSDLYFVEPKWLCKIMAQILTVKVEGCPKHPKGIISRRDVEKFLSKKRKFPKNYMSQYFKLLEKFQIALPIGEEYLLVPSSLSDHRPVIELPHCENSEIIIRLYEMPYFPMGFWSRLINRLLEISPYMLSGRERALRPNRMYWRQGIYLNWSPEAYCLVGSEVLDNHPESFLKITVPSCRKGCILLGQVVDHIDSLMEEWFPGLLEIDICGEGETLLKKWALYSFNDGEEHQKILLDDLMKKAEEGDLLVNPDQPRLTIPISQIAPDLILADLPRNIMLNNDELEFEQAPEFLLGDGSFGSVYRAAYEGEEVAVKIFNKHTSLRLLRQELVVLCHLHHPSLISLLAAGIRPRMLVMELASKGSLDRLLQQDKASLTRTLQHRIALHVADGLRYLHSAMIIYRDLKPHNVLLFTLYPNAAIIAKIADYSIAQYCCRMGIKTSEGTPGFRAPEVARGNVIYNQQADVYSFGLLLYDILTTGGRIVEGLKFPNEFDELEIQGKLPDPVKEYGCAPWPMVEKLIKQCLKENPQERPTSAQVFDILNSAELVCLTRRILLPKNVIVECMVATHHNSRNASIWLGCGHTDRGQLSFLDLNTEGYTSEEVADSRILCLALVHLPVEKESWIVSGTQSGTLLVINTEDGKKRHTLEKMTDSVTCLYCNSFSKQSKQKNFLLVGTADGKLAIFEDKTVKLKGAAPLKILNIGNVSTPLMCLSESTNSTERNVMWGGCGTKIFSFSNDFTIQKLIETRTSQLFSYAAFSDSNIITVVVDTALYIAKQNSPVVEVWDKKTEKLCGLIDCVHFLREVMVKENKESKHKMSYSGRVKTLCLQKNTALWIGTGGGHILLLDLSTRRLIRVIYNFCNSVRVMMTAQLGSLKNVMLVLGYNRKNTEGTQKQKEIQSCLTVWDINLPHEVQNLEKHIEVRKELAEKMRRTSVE
Chain of Serine/threonine-protein kinase B-raf (Homo sapiens) (P15056 whole entry): as the sequence (P15056 whole entry V600E) above, with E600V counted along it
Chain of Tyrosine-protein kinase Yes (Homo sapiens) (P07947 2-543 limits assumed): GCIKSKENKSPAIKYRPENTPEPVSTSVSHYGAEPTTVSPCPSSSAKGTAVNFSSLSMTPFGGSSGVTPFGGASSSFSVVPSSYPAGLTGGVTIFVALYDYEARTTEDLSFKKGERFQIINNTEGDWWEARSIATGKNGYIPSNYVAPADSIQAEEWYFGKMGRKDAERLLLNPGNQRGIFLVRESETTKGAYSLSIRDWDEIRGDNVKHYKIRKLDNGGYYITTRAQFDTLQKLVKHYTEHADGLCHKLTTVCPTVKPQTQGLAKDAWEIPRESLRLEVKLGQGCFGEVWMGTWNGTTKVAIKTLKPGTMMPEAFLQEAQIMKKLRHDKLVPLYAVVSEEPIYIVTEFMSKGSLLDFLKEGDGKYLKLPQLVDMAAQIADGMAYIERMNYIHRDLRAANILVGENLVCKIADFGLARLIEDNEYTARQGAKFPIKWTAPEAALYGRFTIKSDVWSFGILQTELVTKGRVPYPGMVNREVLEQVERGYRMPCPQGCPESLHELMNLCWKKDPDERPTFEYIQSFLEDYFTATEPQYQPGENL
Chain of Leucine-rich repeat serine/threonine-protein kinase 2 (Homo sapiens) (Q5S007 whole entry): as the sequence (Q5S007 whole entry G2019S) above, with S2019G counted along it

| SMILES | inhibition [1] | inhibition [2] | inhibition [3] | inhibition [4] | inhibition [5] | inhibition [6] | inhibition [7] | inhibition [8] | inhibition [9] | inhibition [10] | inhibition [11] | inhibition [12] | inhibition [13] | inhibition [14] | inhibition [15] | inhibition [16] | inhibition [17] |
| --- | --- | --- | --- | --- | --- | --- | --- | --- | --- | --- | --- | --- | --- | --- | --- | --- | --- |
| CNC(=O)c1cncc(/C=C/c2ccccc2Cl)c1 | 2.53% | 3.64% | 7.95% | 1.79% | 1.12% | -0.63% | 0.08% | -0.33% | 0.71% | 0.74% | -3.13% | -1.64% | 0.01% | 3.2% | 4.57% | 1.78% | 6.07% |
| CC(=O)Nc1cccc(C#Cc2cncnc2Nc2ccc(OCc3cccc(F)c3)c(Cl)c2)c1 | 0.81% | 1.2% | 1.7% | 3.59% | 6.95% | 1.95% | 1.44% | 1.85% | 2.03% | 2.77% | 1.55% | -1.12% | 1.86% | 4.77% | 7.3% | 3.19% | 8.37% |
| CC(=O)NCc1cccc(C#Cc2cncnc2Nc2ccc(OCc3cccc(F)c3)c(Cl)c2)c1 | 0.4% | 0.55% | 6.04% | -1.79% | 2.22% | 1.06% | 1.33% | 3.3% | 0.73% | 4.54% | -4.04% | 2.92% | 0.5% | 0.41% | 7.51% | 2.36% | 7.6% |
| CCn1c(-c2nonc2N)nc2c(C#CC(C)(C)O)nc(OC[C@H](N)c3ccccc3)cc21 | 1.88% | 2.49% | 7.77% | 0.59% | -2.5% | 1.18% | 5.43% | 1.68% | 2.41% | -2.29% | -1.64% | 1.14% | 1.37% | 7.19% | 29.8% | 23.8% | 63.2% |
| Clc1ccc(-c2nn3ncccc3c2-c2ccnc(Nc3ccccc3)n2)cc1 | 5.63% | 44.9% | 89.5% | 0.2% | 0.42% | 2.69% | 4.94% | 2.08% | 5.6% | -2.35% | -3.34% | -3.75% | 1.51% | 1.23% | 5.86% | 3.01% | 8.26% |
| Nc1nc(-c2cccc(Cl)c2)c(-c2ccc3ncccc3n2)s1 | 5.98% | 4.06% | 18.4% | 4.31% | 3.94% | 7.17% | 9.65% | 7.28% | 8.63% | -1.17% | -0.32% | 3.86% | 2.05% | 3.53% | 7.21% | 6.96% | 9.35% |
| Cc1cccc(Nc2ncc(-c3ccccc3)o2)c1 | 4.61% | 0.94% | 11.3% | 1.66% | 1.24% | 2.32% | 6.08% | 3.58% | 3.05% | 0.64% | -2.34% | 1.25% | 1.27% | 1.6% | 7.74% | 5.32% | 11.8% |
| c1ccc(COc2ccc(Nc3ncnc4ccc(-c5ccco5)cc34)cc2)cc1 | 1.86% | 3.28% | 13.1% | -2.15% | 0.17% | 1.52% | 1.99% | 2.01% | 3.23% | 11.2% | 6.05% | 0.92% | 1.06% | 4.27% | 3.99% | 3.97% | 1.89% |
